This is a sample that favours compounds with a hit; in the whole collection about 2.1% have one here.
TDP-43 yeast inh: qHTS of TDP-43 Inhibitors; Potency, µM (highest dose often 46.1 µM), inactives show top-dose growth rescue (activation), actives largely listed as activators; actives 1.8% (n = 410,000); TDP-43 expressing yeast growth rescue, BacTiter-Glo, 24 h; note: % of control where 0% means no effect; nearly all actives have a fitted effect of over 50% in size
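Galactose-induced TDP-43 yeast, OD600=0.02, compound pinned; 24 hr, 30 deg C; BacTiter-Glo luminescence for growth. Inhibitors of TDP-43 toxicity read as activators.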
FUS yeast rescue: qHTS for Suppressors of FUS Proteinopathy: Primary screen using FUS-linked yeast assay; AID 1347120, 2019; actives 0.24% (n = 390,000); S. cerevisiae FUS-expressing, growth rescue, OD600, 24 h; Potency, µM (doses to about 76.6 µM), hits mostly activators;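 note: plate controls were DMSO vehicle for no effect and reference control for full effect; nearly all actives have a fitted effect of over 55% in size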
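Galactose (2%) drives FUS expression in yeast precultured in raffinose; seeding density OD 0.005. Test compounds incubated 24hr at 30C and 99% humidity before absorbance at 600 nm was measured.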
Abeta rescue: qHTS for compounds that reverse cellular toxicity of Amyloid beta (A-beta) peptide in yeast: Primary Screen; yeast expressing A-beta42, growth rescue, OD600, 48 h; response scale: 0% DMSO, 100% iron-clioquinol control; Potency, µM (doses to about 46.1 µM), usual class: activators; actives 0.063% (n = 410,000); note: nearly all actives have a fitted effect of over 55% in size
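Yeast growth medium received pinned compounds, then yeast cells expressing toxic A-beta were added; plates incubated at 30 C for 48 hr. Growth read as absorbance at 600 nm, normalized to DMSO and equimolar FeCl3 plus clioquinol controls.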
aSyn yeast inh: qHTS of alpha-syn Inhibitors | Yeast expressing alpha-synuclein, growth rescue, BacTiter-Glo, 24 h | Potency, µM (top dose mostly 46.1 µM), inactives show top-dose growth rescue (activation), actives largely listed as activators | actives 0.14% (n = 370,000); note: % of control where 0% means no effect; nearly all actives have a fitted effect of over 65% in size
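Readout is rescue of growth in alpha-synuclein-expressing yeast, so inhibitors of toxicity appear as activators. Growth after 24 hr at 30 deg C in galactose medium is quantified by luminescence.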
* marks the source's active call; other numbers are inactive results; i = inactive; ? = inconclusive; · = not tested or not shown; [ ] = remark or other dose. Calls come from the whole dose curve; as a rule, active = well fitted curve in the direction sought with a large enough effect; inconclusive = small, poorly fitted or top-dose-only effect, or another doubt; inactive = no such curve, though single readings can be large; an effect the other way counts as inactive or inconclusive. Potency is the fitted concentration of half-maximal effect.

SMILES | TDP-43 yeast inh | FUS yeast rescue | Abeta rescue | aSyn yeast inh
CCc1ccc2occ(CC(=O)Nc3ccc(OC)c(Cl)c3)c2c1 | 15.8µM* | i | i | ?
COc1cccc(NC=C2C(=O)OC(C)(C)OC2=O)c1 | ? | i | i | 0.7%
CCCC[C@H]1C2CC(OC(=O)Nc3cccc(Br)c3)C(C2)[C@H]2CCCCN21 (stereo partly specified) | · | i | · | ·
Cc1ccccc1NC(=S)NC(=O)/C=C/c1ccco1 | 10µM* | 8.91µM* | i | -10.6%
CC(=O)c1cccc(NC(=O)c2noc3c2CSc2ccccc2-3)c1 | 16.1% | i | i | ·
C=CCNc1nc(-c2ccc3c(c2)OCCO3)cs1 | 22.9% | i | i | 0.1%
CC(Cc1cccs1)NC(=O)Nc1ccc(Cl)cc1 (stereo unspecified) | 22.4µM* | i | i | -13.0%
O=C1CC(=O)OC(c2ccc([N+](=O)[O-])cc2)O1 | 3.16µM* | i | i | ?
Cc1ccc(NC(=S)NNC(=O)CSc2nnc(SCc3cccc4ccccc34)s2)cc1 | · | i | · | ·
O=C(N/N=C/c1ccncc1)c1ccccc1 | -7.7% | i | i | -4.8%
CCCCn1c(N)c(N(CC(C)C)C(=O)c2ccc(Cl)c(S(=O)(=O)N3CCCC3)c2)c(=O)[nH]c1=O | -9.2% | 31.6µM* | i | -15.7%
C=CCC[C@@H](Cc1ccc(F)cc1)C(=O)OC[C@H](Cc1c[nH]c2ccccc12)NC(=O)[C@H](CC=C)CC(=O)N(CCO)Cc1ccccc1 | 13.3% | ? | i | -4.8%
COc1cc(C=O)ccc1OCc1cccc(Br)c1 | 20µM* | · | i | 13.9%
Cc1ccc2nc(-c3ccc(C)c(NC(=O)COc4ccccc4Cl)c3)oc2c1 | · | · | · | -5.3%
C=CCNC(=S)NC(=O)c1ccc(C)c(Br)c1 | ? | i | 10µM* | -1.0%
Cc1csc2nc(-c3cccc(NC(=O)c4ccccc4Cl)c3)cn12 | 20µM* | ? | i | -11.3%
Nc1ccc(/C=C/c2cc(Cl)nc3ccccc23)cc1 | · | · | · | 17.9%
S=C(NCCCc1cnc[nH]1)NCCCN(CCc1ccccc1)c1ccc(Br)cn1 | · | · | · | -0.4%
CCOc1ccc2cc(/C=C/C(=O)c3ccco3)c(Cl)nc2c1 | 7.94µM* | i | i | -1.0%
CCOC(=O)c1cnc(-n2cc(C)cn2)nc1Nc1ccccc1OCC | 20µM* | i | i | -15.3%
COc1ccc(Cl)cc1NC(=O)CN(C)CC(=O)Nc1ccccc1-c1ccccc1 | ? | i | i | 10.4%
COc1ccccc1NC(=O)Cn1c(=O)c(CNc2ccccc2)cc2cc(OC)c(OC)cc21 | 15.6% | i | i | ·
COc1ccccc1-c1cc(C(F)(F)F)nc(S(=O)(=O)CCCC(=O)Nc2ccccc2F)n1 | -6.8% | i | i | ·
CC(NCc1ccco1)C(=O)N1CCN(c2ccc(F)cc2)CC1 (stereo unspecified) | · | i | · | ·
CN(C)c1ccc(/C=C/c2c([N+](=O)[O-])c(=O)n(C)c(=O)n2C)cc1 | 3.2% | i | i | -7.2%
SMILES | TDP-43 yeast inh | FUS yeast rescue | Abeta rescue | aSyn yeast inh
O=[N+]([O-])c1ccccc1OCc1nc(-c2cccs2)no1 | 12.6µM* | i | i | 3.0%
O=C(NC[C@H]1CCCO1)c1cccc2c1C(=O)c1ccc(-c3ccc(F)cc3OCc3ccccc3)cc1S2(=O)=O | -1.6% | 22.4µM* | i | ?
COCCCNC(=O)C[C@H]1C[C@@]2(C(=O)OC)C(=C[C@H](C(C)C)O[C@@H]2C2CC2)N(CCc2ccc(OC)c(OC)c2)C1=O | · | i | · | ·
O=S(=O)(c1cccc2nsnc12)N1CCN(c2ccccc2F)CC1 | 15.8µM* | i | i | 13.7%
Cc1cccc(C(=O)Nc2c(-c3ccc(C(F)(F)F)cc3)nc3ncccn23)c1 | · | i | · | ·
Brc1ccccc1-c1nc2c3ccccc3ncn2n1 | 14.1µM* | i | i | -6.0%
Cc1cc(Br)c(OCc2ccc(C(=O)N/N=C3\CC4CC=CC34)cc2)c(Br)c1 (stereo unspecified) | 25.1µM* | i | i | 9.7%
CCOC(=O)c1cc(C)n(CC2CCC(C(=O)Nc3ccccc3OC)CC2)c1C (stereo unspecified) | 8.0% | ? | i | ·
Cn1ncc(C(=O)Nc2ccc(OC(F)(F)F)cc2)c1-n1cccc1 | 12.6µM* | i | i | 8.8%
Clc1ccc(-c2nnc(CSc3nnc(-c4cccs4)n3Cc3ccccc3)o2)cc1 | 17.8µM* | ? | i | ?
CC(=O)Nc1ccc(NCN2C(=O)[C@@H]3[C@H]4CC[C@H](C4)[C@@H]3C2=O)cc1 | 6.31µM* | · | i | 0.6%
CCNc1nc(NCC)nc(-n2cc(C(=O)c3cc(Cl)ccc3O)cn2)n1 | · | · | · | -14.5%
CC(C)N(C(=O)CSc1nc2ccc(Cl)cc2[nH]1)c1ccccc1 | 35.5µM* | i | i | ·
O=S(=O)(NCCc1csc(-c2cccnc2)n1)c1cc(F)ccc1F | ? | · | 14.1µM* | -14.6%
C=CCNC(=S)N/N=C/c1cn(C)c2ccccc12 | 20µM* | i | ? | -11.3%
COc1ccccc1-c1cc(C(F)(F)F)nc(S(C)(=O)=O)n1 | 35.5µM* | i | i | -22.0%
CN(C)CCNC(=O)c1ccc(Cl)s1 | -9.5% | i | i | -0.4%
CCN(CC)/[N+]([O-])=N/OCOC(=O)C(C)c1ccc2cc(OC(C)=O)ccc2c1 (stereo unspecified) | · | · | · | -4.0%
CCOc1ccc(CNC(=O)c2cc3cc(S(=O)(=O)N4CCCCC4)ccc3n2C)cc1 | 17.8% | ? | i | ·
O=C(N/N=C\c1ccccn1)C1COc2cc3ccccc3cc2O1 (stereo unspecified) | 8.9% | i | ? | 20µM*
O=C(O)c1ccc(Cn2cnc3scc(-c4ccccc4)c3c2=O)cc1 | ? | i | i | 14.3%
Cc1ccc(-n2c(C)cc(C(=O)CSc3nncs3)c2C)cc1 | 22.4µM* | i | i | -19.6%
COc1cc(C(=O)NCC2CCCO2)cc(Br)c1OCc1ccccc1 (stereo unspecified) | 14.1µM* | i | i | 2.6%
O=C(C1CCC1)N1CCN(c2ccc(C(F)(F)F)cc2[N+](=O)[O-])CC1 | 9.3% | · | i | 2.6%
O=C(Nc1ccc2c(c1)CCCN2C(=O)c1cccs1)c1cccc(C(F)(F)F)c1 | 3.5%[9.22 µM] | i | i | ·
SMILES | TDP-43 yeast inh | FUS yeast rescue | Abeta rescue | aSyn yeast inh
CC(=O)Nc1cc(-c2cccc(NS(C)(=O)=O)c2)cn2c(-c3cccc(C(F)(F)F)c3)cnc12 | 28.7% | ? | i | 11.2%
Cc1ccc(OCC(=O)Nc2cc(Cl)ccc2-n2cncn2)c(C)c1 | 12.6µM* | i | i | 5.9%
O=C(Nc1nnc(C2=COCCO2)o1)c1cccc([N+](=O)[O-])c1 | 9.2% | i | i | -1.8%
N#Cc1ccccc1OCC(=O)Nc1nc(-c2ccccn2)cs1 | 25.1µM* | i | ? | ?
O=C(CSCC(=O)N1CCCCC1)Nc1nc(-c2cccs2)cs1 | 31.6µM* | i | i | -1.0%
CCOC(=O)c1nnc(-c2ccccc2)nc1NCc1ccc(Cl)cc1 | 12.6µM* | i | i | 2.2%
